Laboratory results: PubChem BioAssay
Active and inactive are the calls of the source.

Assays:
Albumin (Bos taurus) = Albumin (Bos taurus) (UniProt P02769); assay: compounds binding labelled BSA control protein – biochemical, small-molecule microarray, Alexa647 label, 635/667 nm fluorescence, artefact control for SMM control protein annotation, profiling panel (AID 1118); details: BSA-A647 binding, fluorescence 635 nm, higher = more signal;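 note: score merges 667 nm emission intensity and signal-to-noise per printed compound spot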
[1] = probe aXIP binding to arrayed compounds – biochemical, NeuroSMM set, 635/667 nm fluorescence, primary screen (AID 1119); details: small-molecule microarray, higher = more signal, called active from +8 up or from −8 down;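 note: probe is the protein aXip251-270 applied at 1 µg/mL to compound-printed slides; binding of probe to printed compounds measured as 667 nm fluorescence plus signal to noise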
[2] = probe aNOTCH3 binding on compound microarray – biochemical, small-molecule microarray, 635/667 nm fluorescence, primary screen (AID 1120); details: higher = more signal;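 note: probe is a biotin-tagged antibody raised against NOTCH3 rather than NOTCH3 protein; score merges spot fluorescence near 667 nm with spot signal to noise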
[3] = probe aNOTCH2 binding on compound microarray – biochemical, small-molecule microarray, 635/667 nm fluorescence, primary screen (AID 1121); details: higher = more signal;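 note: score merges feature fluorescence read at 667 nm with its signal to noise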
[4] = target: Carbonic anhydrase 2 (Homo sapiens) (UniProt P00918); assay: compounds binding carbonic anhydrase 2 – biochemical, small-molecule microarray, Alexa647-labelled CAII, profiling panel (AID 1122); details: CAII-A647 binding fluorescence, higher = more signal
[5] = COS7 lysate on small-molecule microarray, probe aHis, 635 nm (AID 1123); details: COS7 cell lysate, fluorescence, higher = more signal;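 note: z-score combines 667nm fluorescence intensity with signal-to-noise per printed compound spot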
[6] = probe aLAP1 signal on lysate-treated microarray – cell lysate, small-molecule microarray, COS7 lysate, primary screen (AID 1124); details: probe aLAP1, fluorescence, higher = more signal;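 note: lysate comes from COS7 cells expressing LAP1 and is applied at 0.3 µg/mL; score merges spot fluorescence near 667 nm with signal-to-noise over triplicate slides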
Sam68 (KHDRBS1) = assay: compounds binding KHDRBS1 protein – biochemical, small-molecule microarray, 635 nm fluorescence, primary screen (AID 1125); details: higher = more signal;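 note: score merges 667 nm channel intensity with signal to noise over triplicate slides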
[7] = tested on: Chordin-like protein 2 (CHRDL2); assay: compounds binding chordin-like 2 – biochemical, small-molecule microarray, 635 nm fluorescence, primary screen (AID 1126); details: fluorescence 635 nm, higher = more signal;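 note: printed compound slides probed with Chrdl2 protein at 4 µg/mL for 1 h at 4 C; score merges 667 nm emission intensity with signal to noise over three replicate slides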
[8] = target: Concanavalin-A (Canavalia ensiformis) (UniProt P02866); assay: compounds binding concanavalin A lectin – biochemical, small-molecule microarray, Alexa647 label, 635 nm, artefact control for SMM control protein annotation, primary screen (AID 1127); details: ConA-A647 binding fluorescence, higher = more signal;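 note: z combines 667 nm emission intensity with signal-to-noise across three replicate slides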
[9] = compounds binding Alexa647 anti-His antibody – biochemical, small-molecule microarray, 635 nm fluorescence, artefact control for SMM control protein annotation, primary screen (AID 1128); details: higher = more signal;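 note: score merges feature fluorescence with signal-to-noise for each printed compound spot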
[10] = tested on: Human papillomavirus type 1a E7 protein (residues 1-88); assay: HPV1a E7 small-molecule binders, primary screen, biochemical, small-molecule microarray, residues 1-88, 635 nm (AID 1129); details: small-molecule microarray binding, fluorescence 635 nm; higher = more signal
[11] = target: Focal adhesion kinase 1 (Homo sapiens) (UniProt Q05397); assay: PTK2 protein binding on printed compound slides – biochemical, small-molecule microarray, 635/667 nm fluorescence, BSA, DTT, primary screen (AID 1130); details: 635 nm fluorescence, higher = more signal;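 note: composite of spot emission at 667 nm and signal to noise over triplicate slides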
[12] = tested on: Fibrinogen (Alexa647-labelled); assay: Alexa647-fibrinogen binding to printed small molecules – biochemical, small-molecule microarray, 635/667 nm fluorescence, artefact control for SMM control-protein annotation, profiling panel (AID 1131); details: fibrinogen-A647 binding fluorescence, higher = more signal;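 note: z-score merges 667 nm fluorescence with per-spot signal-to-noise over triplicate slides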
[13] = target: Follistatin (Homo sapiens) (UniProt P19883); assay: FST protein binding to printed compounds – biochemical, small-molecule microarray, 635/667 nm fluorescence, primary screen (AID 1132); details: 635 nm fluorescence, higher = more signal
[14] = target: Fibroblast growth factor 2 (Homo sapiens) (UniProt P09038); assay: basic fibroblast growth factor binding to printed compounds – biochemical, small-molecule microarray, 635/667 nm fluorescence, primary screen (AID 1133); details: FGF2, fluorescence 635/667, higher = more signal
[15] = JC-1 mitochondrial potential readout, lung cancer cells – cell-based, A549, JC-1 fluorescence, basal, 24 h, 100 nL, profiling panel (AID 1138); details: higher = more signal;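 note: A549 lung adenocarcinoma cells under basal conditions with no added stimulus; test concentration not given here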
Lefty1 = Lefty1 protein binding to printed compounds – biochemical, small-molecule microarray, 635/667 nm fluorescence, primary screen (AID 1139); details: fluorescence 635/667, higher = more signal
[16] = tested on: wheat germ agglutinin (Triticum aestivum), Alexa647-labelled; assay: Alexa647-WGA lectin binding to printed small molecules – biochemical, small-molecule microarray, 635/667 nm fluorescence, artefact control for SMM control-protein annotation, profiling panel (AID 1140); details: WGA-A647 binding, 635 nm fluorescence, higher = more signal;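 note: score merges 667 nm feature emission with signal to noise over triplicate slides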
[17] = target: Luciferin 4-monooxygenase (Photinus pyralis) (UniProt P08659); assay: inhibition of purified Photinus pyralis luciferase – biochemical, luminescence, purified enzyme, 2006 set, primary screen (AID 1141); details: purified firefly luciferase, SteadyGlo luminescence, 30 min; higher = more signal, called active from +8 up or from −8 down;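 note: cell-free assay with purified firefly luciferase at 100 ng per well in PBS; test concentration not given here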
Luciferin 4-monooxygenase (Photinus pyralis), sequence (P08659 whole entry, looked up): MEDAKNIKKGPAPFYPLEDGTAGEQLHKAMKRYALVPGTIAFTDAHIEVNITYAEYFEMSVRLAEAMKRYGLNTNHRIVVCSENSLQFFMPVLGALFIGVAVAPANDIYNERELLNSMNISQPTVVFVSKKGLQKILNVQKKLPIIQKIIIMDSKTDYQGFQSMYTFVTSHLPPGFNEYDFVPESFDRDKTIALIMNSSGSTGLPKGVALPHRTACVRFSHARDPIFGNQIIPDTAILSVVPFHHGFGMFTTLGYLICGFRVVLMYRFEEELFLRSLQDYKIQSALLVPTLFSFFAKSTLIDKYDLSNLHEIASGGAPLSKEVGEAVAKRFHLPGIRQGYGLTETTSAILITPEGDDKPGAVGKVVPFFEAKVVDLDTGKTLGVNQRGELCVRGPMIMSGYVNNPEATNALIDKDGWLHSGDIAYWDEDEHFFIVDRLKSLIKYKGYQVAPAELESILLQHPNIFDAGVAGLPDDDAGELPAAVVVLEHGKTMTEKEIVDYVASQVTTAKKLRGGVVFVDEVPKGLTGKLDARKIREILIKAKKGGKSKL

Focal adhesion kinase 1 (Homo sapiens), sequence (Q05397 whole entry, looked up): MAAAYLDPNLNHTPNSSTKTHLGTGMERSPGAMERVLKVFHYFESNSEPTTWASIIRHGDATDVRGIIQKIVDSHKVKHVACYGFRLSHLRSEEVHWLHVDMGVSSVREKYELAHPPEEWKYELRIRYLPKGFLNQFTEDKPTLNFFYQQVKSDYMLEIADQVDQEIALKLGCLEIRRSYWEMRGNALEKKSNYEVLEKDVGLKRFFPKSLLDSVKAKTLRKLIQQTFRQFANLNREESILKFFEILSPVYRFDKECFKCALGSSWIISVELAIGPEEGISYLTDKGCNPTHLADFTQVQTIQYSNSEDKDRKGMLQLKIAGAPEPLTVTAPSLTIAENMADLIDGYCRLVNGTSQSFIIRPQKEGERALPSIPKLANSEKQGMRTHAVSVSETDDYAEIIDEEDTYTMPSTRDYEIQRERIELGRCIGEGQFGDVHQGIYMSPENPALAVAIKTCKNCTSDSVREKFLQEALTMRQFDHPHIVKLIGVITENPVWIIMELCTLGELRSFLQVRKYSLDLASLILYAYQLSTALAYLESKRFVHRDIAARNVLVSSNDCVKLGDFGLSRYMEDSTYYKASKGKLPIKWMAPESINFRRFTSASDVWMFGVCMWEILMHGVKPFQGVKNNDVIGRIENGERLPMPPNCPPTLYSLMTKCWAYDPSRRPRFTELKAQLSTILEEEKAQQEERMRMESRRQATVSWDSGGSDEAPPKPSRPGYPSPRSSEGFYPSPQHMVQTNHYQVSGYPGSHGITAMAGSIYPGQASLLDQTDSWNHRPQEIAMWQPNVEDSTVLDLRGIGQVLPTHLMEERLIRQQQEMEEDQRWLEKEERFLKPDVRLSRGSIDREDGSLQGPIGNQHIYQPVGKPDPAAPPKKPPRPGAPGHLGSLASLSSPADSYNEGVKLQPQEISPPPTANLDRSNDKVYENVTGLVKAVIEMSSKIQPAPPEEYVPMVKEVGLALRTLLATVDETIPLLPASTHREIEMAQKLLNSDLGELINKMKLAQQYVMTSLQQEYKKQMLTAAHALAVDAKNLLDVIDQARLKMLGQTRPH
Fibroblast growth factor 2 (Homo sapiens), sequence (P09038 whole entry, looked up): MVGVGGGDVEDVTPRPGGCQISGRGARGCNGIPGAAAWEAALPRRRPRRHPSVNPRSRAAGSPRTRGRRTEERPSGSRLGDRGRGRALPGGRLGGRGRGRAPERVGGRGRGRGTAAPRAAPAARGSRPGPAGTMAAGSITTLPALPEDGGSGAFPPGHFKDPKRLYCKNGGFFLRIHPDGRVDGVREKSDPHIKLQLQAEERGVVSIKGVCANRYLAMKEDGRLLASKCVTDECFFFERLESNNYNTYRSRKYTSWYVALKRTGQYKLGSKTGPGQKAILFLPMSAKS
Follistatin (Homo sapiens), sequence (P19883 whole entry, looked up): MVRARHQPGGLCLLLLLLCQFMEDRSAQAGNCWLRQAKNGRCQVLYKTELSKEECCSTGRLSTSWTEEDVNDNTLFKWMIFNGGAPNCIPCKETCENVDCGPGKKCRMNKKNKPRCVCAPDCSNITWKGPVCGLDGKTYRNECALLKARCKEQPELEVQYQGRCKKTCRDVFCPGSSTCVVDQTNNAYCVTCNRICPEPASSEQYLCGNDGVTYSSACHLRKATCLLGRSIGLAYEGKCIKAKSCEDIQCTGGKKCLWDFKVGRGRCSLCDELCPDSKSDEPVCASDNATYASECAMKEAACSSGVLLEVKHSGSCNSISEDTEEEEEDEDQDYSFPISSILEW
Concanavalin-A (Canavalia ensiformis), sequence (P02866 whole entry, looked up): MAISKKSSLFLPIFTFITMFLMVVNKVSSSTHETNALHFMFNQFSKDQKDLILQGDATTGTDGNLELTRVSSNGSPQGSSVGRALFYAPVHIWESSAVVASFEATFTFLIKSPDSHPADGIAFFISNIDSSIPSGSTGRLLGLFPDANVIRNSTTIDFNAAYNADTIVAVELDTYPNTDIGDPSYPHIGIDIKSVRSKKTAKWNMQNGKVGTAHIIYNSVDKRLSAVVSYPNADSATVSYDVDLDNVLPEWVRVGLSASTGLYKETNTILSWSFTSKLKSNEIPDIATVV
Albumin (Bos taurus), sequence (P02769 whole entry, looked up): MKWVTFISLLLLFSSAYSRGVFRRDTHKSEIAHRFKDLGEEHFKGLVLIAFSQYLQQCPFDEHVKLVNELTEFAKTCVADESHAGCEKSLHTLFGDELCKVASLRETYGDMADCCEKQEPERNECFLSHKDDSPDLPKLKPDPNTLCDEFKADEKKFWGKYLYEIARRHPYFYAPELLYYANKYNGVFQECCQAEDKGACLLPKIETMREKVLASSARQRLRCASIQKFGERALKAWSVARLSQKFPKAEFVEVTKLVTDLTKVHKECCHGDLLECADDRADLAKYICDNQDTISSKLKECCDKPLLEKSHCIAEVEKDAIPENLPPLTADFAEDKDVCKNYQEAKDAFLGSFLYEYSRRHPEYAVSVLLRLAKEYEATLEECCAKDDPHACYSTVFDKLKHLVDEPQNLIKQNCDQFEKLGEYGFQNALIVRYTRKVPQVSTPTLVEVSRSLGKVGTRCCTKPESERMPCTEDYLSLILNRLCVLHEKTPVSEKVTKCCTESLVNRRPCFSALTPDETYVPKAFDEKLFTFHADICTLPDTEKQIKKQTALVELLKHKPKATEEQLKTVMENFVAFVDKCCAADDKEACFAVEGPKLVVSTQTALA

| SMILES | composite z-score (Albumin (Bos taurus)) | composite Z-score [1] | composite z-score [2] | composite z-score [3] | composite z-score [4] | composite z-score [5] | composite z-score [6] | composite z-score (Sam68 (KHDRBS1)) | composite z-score [7] | composite z-score [8] | composite z-score [9] | composite z-score [10] | composite z-score [11] | composite z-score [12] | composite z-score [13] | composite z-score [14] | z-score [15] | composite z-score (Lefty1) | composite z-score [16] | z-score [17] |
| --- | --- | --- | --- | --- | --- | --- | --- | --- | --- | --- | --- | --- | --- | --- | --- | --- | --- | --- | --- | --- |
| COC(=O)[C@@]1(Cc2ccc(F)cc2)[C@H]2c3cc(C(=O)N4CCCC4)n(CCF)c3C[C@H]2CN1C(=O)c1ccccc1 | 1.09 | 0.803 (inactive) | 1.82 | 0.948 | 0.811 | 3.46 | 0.829 | 0.37 | 0.294 | 0.857 | 2.82 | 1.2 | 1.67 | 0.642 | 0.088 | -0.299 | 0.0101 | -0.427 | 1.4 | 0.125 (inactive) |
| CC=CC(O)C1C=CC2C(=O)N(c3ccccc3)C(=O)C2N1Nc1ccc([N+](=O)[O-])cc1 (stereo not given) | 0.0015 | -0.127 (inactive) | -0.0044 | -0.123 | 0.661 | 0.657 | 0.865 | 0.729 | 0.414 | 0.217 | 1.58 | 0.644 | 0.427 | 0.752 | 0.495 | 0.194 | -0.645 | 0.112 | 0.645 | 1.28 (inactive) |
| CC(=O)NCCCC[C@@H]1NC(=O)[C@@H]2C[C@H](C(=O)O)[C@H](c3ccc(O)cc3)N2C1=O | -0.757 | 1.77 (inactive) | -0.594 | -0.1 | 0.658 | -0.0142 | -0.0574 | -1.04 | -0.755 | 0.092 | 2.07 | -1.12 | -0.58 | -0.408 | -0.893 | -1.15 | -0.61 | -1.71 | -0.885 | 0.75 (inactive) |
| COC(=O)C(CC#Cc1ccc2c(c1)[C@]1(C(=O)N2)[C@H](C(=O)O)[C@H]2C(=O)O[C@H](c3ccccc3)[C@H](c3ccccc3)N2[C@@H]1c1ccccc1OCCO)C(=O)OC | 0.788 | -0.051 (inactive) | 0.277 | 0.054 | 0.684 | 1.62 | 1.11 | 1.32 | 0.364 | 1.15 | 2.8 | 1.24 | 0.712 | 0.95 | 1.18 | 0.838 | -1.01 | 0.976 | 1.18 | -3.09 (inactive) |
| C=C(C(=O)CC[C@H](OC(=O)c1cccnc1)c1ccc(CO)o1)C(C)C | 0.0812 | 0.674 (inactive) | 0.0596 | -0.0633 | 0.655 | 0.403 | 0.309 | 0.839 | 0.302 | 0.645 | -0.109 | 1.09 | -0.22 | 0.88 | 0.886 | 0.962 | -0.559 | 1.04 | 0.884 | -1.55 (inactive) |
| CC(C)(C)OC(=O)CC[C@]1(C(=O)N2CCOCC2)N=C(c2ccc(OCCCO)cc2)O[C@H]1c1ccccc1 | 0.969 | -0.131 (inactive) | 0.116 | -0.17 | 0.834 | 2.75 | 0.135 | 1.02 | -0.267 | 0.838 | 1.9 | 0.645 | 0.407 | 0.886 | 0.825 | 0.858 | 2.23 | 0.398 | 0.298 | -1.99 (inactive) |
| O=C1O[C@H](c2ccccc2)[C@H](c2ccccc2)N2[C@H]1[C@@H](C(=O)O)[C@]1(C(=O)Nc3ccccc31)[C@H]2c1ccc(O)cc1 | -0.731 | -0.0012 (inactive) | -0.135 | -0.131 | 0.673 | 0.969 | 1.01 | -0.43 | -0.632 | 0.586 | -0.585 | -0.0964 | 0.133 | -1.31 | 0.0111 | 0.152 | 0.226 | -0.634 | -0.55 | 0.002 (inactive) |
| COC(=O)[C@@]1(Cc2ccccc2)[C@H]2c3cc(C(=O)N4CCCC4)n(C[C@H](O)CO)c3C[C@H]2CN1C(=O)c1ccccc1 | 0.659 | -0.164 (inactive) | 0.152 | 0.0837 | 0.907 | 1.79 | 0.288 | 0.18 | -1.34 | -0.311 | 1.39 | 0.926 | 1.62 | -0.455 | -0.326 | -0.978 | 0.577 | -0.554 | 1.18 | 1.22 (inactive) |
| C=CCOC(=O)[C@H]1[C@@H]2C(=O)O[C@@H](c3ccccc3)[C@@H](c3ccccc3)N2[C@@H](c2ccc(OCCOC(=O)[C@H]3C[C@H]4C(=O)N[C@@H](Cc5ccccc5)C(=O)N4[C@H]3c3ccc(O)cc3)cc2)[C@]12C(=O)Nc1ccc(I)cc12 | -0.175 | 0.341 (inactive) | 0.189 | -0.11 | 0.28 | 1.78 | 0.428 | 1.3 | 1.23 | 1.14 | 0.951 | 1.14 | 0.665 | 0.565 | 1.32 | 1.29 | -0.395 | 1.69 | 0.958 | -0.649 (inactive) |
| C=CC[C@]1(C(=O)N(C)C)N=C(c2ccc(OCCCO)cc2)O[C@H]1c1ccccc1N=[N+]=[N-] | 1.07 | 0.298 (inactive) | 0.266 | 0.0805 | 0.489 | 2.81 | 0.55 | 1.3 | -0.811 | 0.877 | 2.04 | 1.22 | 0.264 | 1.02 | 0.899 | -0.267 | 1.08 | -0.0297 | 1.25 | -9.41 (active) |
| O=C1O[C@@H](c2ccccc2)[C@@H](c2ccccc2)N2[C@@H](c3ccccc3OCCO)[C@]3(C(=O)Nc4ccc(C#CCCO)cc43)[C@@H](C(=O)Nc3nc4ccccc4s3)[C@H]12 | 0.792 | 0.229 (inactive) | 0.302 | 0.0203 | 0.428 | 1.28 | 1.33 | 1.31 | 0.529 | 1.14 | 2.3 | 1.21 | 0.487 | 0.956 | 1.33 | 0.737 | -2.04 | 1.55 | 1.23 | -0.778 (inactive) |
